In PubChem BioAssay AID2284371 (EPA ToxCast):
Inconclusive results are not listed. Active and inactive are the calls of the source. The calls were made as follows: active = hit-call score of the fitted dose curve at least 0.9, where 1 is the maximum; inconclusive = response in the unintended direction; inactive = score below 0.9.

assay: ATG_M_61_EcoTox2: Attagene TRANS-FACTORIAL EcoTox-2 HepG2 Assay for M61 Transcription Factor (Internal Marker)
Method: ATG_EcoTox2 is a cell-based, multiplexed assay created by modifying the existing Attagene TRANS-FACTORIAL system to include a panel of nuclear receptors from some or all the following species: human (Homo sapiens), african clawed frog (Xenopus laevis), rainbow trout (Oncorhynchus mykiss), japanese medaka (Oryzias latipes), and zebrafish (Danio rerio). The ECOTOX2-FACTORIAL format uses HepG2, a human liver cell line, with measurements taken at 24 hours after chemical dosing in a 24-well plate. ATG_M_61_EcoTox2 is one of 29 assay components calculated in the ATG_EcoTox2 assay. It is designed to make measurements of mRNA induction, a form of inducible reporter, as detected with fluorescence intensity signals by Reverse transcription polymerase chain reaction (RT-PCR) and Capillary electrophoresis technology.The assay endpoint ATG_M_61_EcoTox2 was analyzed in the positive analysis fitting direction relative to DMSO as the negative control and baseline of activity. Using a type of inducible reporter, measures of mRNA for gain-of-signal activity can be used to understand the background control at the transcription factor-level as they relate to the gene. Furthermore, this assay endpoint can be referred to as a secondary readout, because this assay has produced multiple assay endpoints where this one serves a background control function. To generalize the intended target to other relatable targets, this assay endpoint is annotated to the background measurement intended target family, where the subfamily is internal marker.
Human liver HepG2 cells are transiently transfected with multiple reporter transcription units (MRTUs) in 6-well plates using FuGene 6 reagent (Roche; 3 ml FuGene/1 mg DNA). The MRTU constructs are regulated by a cis-regulating element (promoter). Each RTU expresses a GAL4-UAS that regulates the transcription of a nearby target reporter gene sequence. A major difference between the CIS and TRANS system is that in CIS activities of endogenous TFs are measured, whereas the TRANS assay evaluates changes in activities of exogenous, chimeric NR-Gal4 proteins. […] At the end of 24 hour incubation, total RNA was isolated using TriZol reagent (Invitrogen). The isolated RNA is then reverse-transcribed using oligo(dT) primer and Mo-MLV reverse transcriptase (Invitrogen) with DNAse I (Ambion) treatment for 30 min. The one-tenth of the produced cDNA was amplified by PCR using Taq DNA polymerase (Invitrogen) and two reporter sequence-specific primers. The PCR products were fluorescently labeled by primer extension with 6-arboxyfluorescein (6-FAM) 5'-labeled reporter sequence-specific primer (2 min at 95 C, 20 s at 68 C and 10 min at 72 C) and these products were digested with 5U of HpaI (New England Biolabs) for 2h at 37 C. The fragments were purified using Qiaquick PCR columns (Qiagen), analyzed on an ABI 3130xL genetic analyzer (Applied Biosystems) with peak positions identified by using a set of X-rhodamine (ROX)-labeled MapMarker1000 molecular weight standards (BioVentures). The raw capillary electrophoresis data was processed using Attagraph software (Attagene).

SMILES | outcome
CC(C)(Oc1ccc(Cl)cc1)C(=O)O | inactive
CC(C)(Oc1ccc(CCNC(=O)c2ccc(Cl)cc2)cc1)C(=O)O | inactive
CN(CCOc1ccc(CC2SC(=O)NC2=O)cc1)c1ccccn1 (stereo unspecified) | inactive
C=C(c1ccc(C(=O)O)cc1)c1cc2c(cc1C)C(C)(C)CCC2(C)C | inactive
CC(C)OC(=O)C(C)(C)Oc1ccc(C(=O)c2ccc(Cl)cc2)cc1 | inactive
Cc1nc(-c2ccc(C(F)(F)F)cc2)sc1C(=O)NCc1ccc(OC(C)(C)C(=O)O)cc1 | inactive
Cc1c(C)c2c(c(C)c1O)CCC(C)(COc1ccc(CC3SC(=O)NC3=O)cc1)O2 (stereo unspecified) | inactive
C[C@]12C=CC(=O)C=C1CC[C@@H]1[C@@H]2C(=O)C[C@@]2(C)[C@H]1CC[C@]2(O)C(=O)CO | inactive
CC(c1cc2ccccc2s1)N(O)C(N)=O (stereo unspecified) | inactive
Cc1cccc(Nc2cc(Cl)nc(SCC(=O)O)n2)c1C | inactive
CC(C)(Oc1ccc(C2CC2(Cl)Cl)cc1)C(=O)O (stereo unspecified) | inactive
